Drawing on PubChem BioAssay (NCI), this text covers growth for eight molecules.

Test systems include NCI-H23 lung; NCI-H226 lung; NCI-H322M lung; HOP-62 NSCLC; NCI-H460 lung; HOP-92 NSCLC; NCI-H522 lung; A549/ATCC NSCLC; 786-0 renal; COLO 205 colon; K-562 leukemia; MALME-3M melanoma; MDA-MB-231 breast; RXF 393 renal; SF-268 CNS; SF-295 CNS; SF-539 CNS; UACC-257 melanoma; M14 melanoma; DU-145 prostate.
What all share (test): NCI-60 one-dose screen, 48 h (100 = growth as untreated, 0 = no growth, -100 = all killed)
What all share (conditions): 10 µM unless noted

Compounds without any hit were thinned out: in the full panel of roughly 83,000, 20% have a hit.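 A percent growth of 40 corresponds to 60% growth inhibition; 0 means no net growth; -100 means all cells died. Active threshold: below 10.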 Unmarked numbers belong to inactive results. Calls of active or inactive are those of the source.

Consider `NC1CN2CCC1CC2` (stereo not drawn), for which the growth in the assay with NCI-H23 lung was 98.7%; in the assay on NCI-H226 lung it was 101%; in the assay with NCI-H322M lung, 96.5%; with HOP-62 NSCLC, 101%; in the assay on NCI-H460 lung, 109%; in the assay on HOP-92 NSCLC it was 77.7%. Moreover, the growth is 97.9% in the assay with NCI-H522 lung; 105% with A549/ATCC NSCLC; 89.4% in the assay on 786-0 renal; 104% with COLO 205 colon; 87.6% in the assay on K-562 leukemia; 105% in the assay with MALME-3M melanoma. In addition, the growth in the assay with MDA-MB-231 breast is 98.3%; in the assay with RXF 393 renal, 103%; in the assay with SF-268 CNS it was 97.2%; in the assay with SF-295 CNS, 95.9%; in the assay on SF-539 CNS it was 95.6%; in the assay on UACC-257 melanoma it was 101%. In addition, the growth in the assay on M14 melanoma is 97.8%.

Turning to `CCOC(=O)c1ccccc1C(=O)OCC`, the growth is 109% with NCI-H23 lung; 94.6% in the assay with NCI-H226 lung; 97.8% with NCI-H322M lung; 92.6% with HOP-62 NSCLC; 112% with NCI-H460 lung; 89.4% in the assay on HOP-92 NSCLC. For the same molecule, the growth in the assay with NCI-H522 lung is 61.1%; in the assay with A549/ATCC NSCLC it was 99.2%; in the assay with 786-0 renal, 96.4%; with COLO 205 colon, 120%; with DU-145 prostate, 118%; in the assay with MALME-3M melanoma, 102%. Further, the growth in the assay with MDA-MB-231 breast is 93.3%; with RXF 393 renal, 121%; in the assay on SF-268 CNS, 110%; in the assay with SF-295 CNS it was 83.5%; in the assay with SF-539 CNS, 107%; in the assay on UACC-257 melanoma, 91.3%. The growth with M14 melanoma is 103%.

As for `C#COc1cccc(Nc2ncnc3cc(NC(=O)CF)ccc23)c1`, the growth in the assay on NCI-H23 lung is 81.4% [6.25 µM]; in the assay with NCI-H226 lung it was 83.4% [6.25 µM]; in the assay on NCI-H322M lung it was 70.5% [6.25 µM]; in the assay with HOP-62 NSCLC, 30.3% [6.25 µM]; in the assay with NCI-H460 lung, 21.4% [6.25 µM]; in the assay with HOP-92 NSCLC, 47.7% [6.25 µM]. Also, the growth is -25.3% [6.25 µM] (active) in the assay with NCI-H522 lung; 40% [6.25 µM] in the assay with A549/ATCC NSCLC; 30.7% [6.25 µM] in the assay on 786-0 renal; 13.2% [6.25 µM] with COLO 205 colon; 76.1% [6.25 µM] in the assay on DU-145 prostate; 7.01% [6.25 µM] (active) in the assay on K-562 leukemia. Besides, the growth in the assay with MALME-3M melanoma is 60.9% [6.25 µM]; with MDA-MB-231 breast it was 50.9% [6.25 µM]; in the assay with RXF 393 renal it was 84.4% [6.25 µM]; in the assay with SF-268 CNS it was 51.8% [6.25 µM]; in the assay with SF-295 CNS, 29.9% [6.25 µM]; with SF-539 CNS it was 29.3% [6.25 µM]. For the same molecule, the growth in the assay with UACC-257 melanoma is 40.4% [6.25 µM]; with M14 melanoma it was 18.7% [6.25 µM].

As to `S=P(SP(=S)(c1ccccc1)c1ccccc1)(c1ccccc1)c1ccccc1`, the growth was 99% in the assay with NCI-H23 lung; 96.6% in the assay on NCI-H226 lung; 107% with NCI-H322M lung; 111% in the assay on HOP-62 NSCLC; 107% with NCI-H460 lung; 86.7% in the assay with HOP-92 NSCLC. In addition, the growth in the assay with NCI-H522 lung was 88.5%; in the assay on A549/ATCC NSCLC, 106%; with 786-0 renal, 110%; in the assay with COLO 205 colon, 118%; in the assay on DU-145 prostate, 106%; with K-562 leukemia, 97%. In addition, the growth in the assay with MALME-3M melanoma is 96.5%; in the assay with MDA-MB-231 breast, 94.1%; in the assay with RXF 393 renal, 97.1%; in the assay on SF-268 CNS, 95.8%; in the assay with SF-295 CNS, 92.5%; in the assay on SF-539 CNS, 103%. Further, the growth in the assay with UACC-257 melanoma is 104%; in the assay with M14 melanoma it was 101%.

Take `C[C@]12CCc3sc(Nc4ccc(F)cc4)nc3C1=CC[C@@H]1[C@@H]2CC[C@]2(C)C(=O)CC[C@@H]12`: the growth in the assay on NCI-H23 lung is 72.8%; in the assay with NCI-H226 lung, 86.7%; in the assay on NCI-H322M lung, 82.1%; in the assay on HOP-62 NSCLC it was 82%; with NCI-H460 lung it was 69.9%; in the assay with HOP-92 NSCLC it was 96.8%. The growth is 62% in the assay with NCI-H522 lung; 79.5% in the assay on A549/ATCC NSCLC; 5.28% (active) in the assay on 786-0 renal; 86% in the assay with COLO 205 colon; 19.3% in the assay with DU-145 prostate; 5.92% (active) with K-562 leukemia. The growth in the assay with MALME-3M melanoma is 78.7%; in the assay on MDA-MB-231 breast it was 84.4%; in the assay with RXF 393 renal it was 13.2%; with SF-268 CNS it was 69.3%; in the assay on SF-295 CNS, 28.7%; in the assay with SF-539 CNS it was 54.4%. The growth with UACC-257 melanoma was 85.9%; in the assay with M14 melanoma, 90%.

Turning to `COC(=O)[C@@H](C)C[C@H](Cc1ccccc1)NC(=O)c1cccc([C@@H](C[C@H](C(C)C)N(C)C(=O)[C@@H](NC(=O)[C@H]2CCCCN2C)C2CC2)OC(C)=O)n1`, the growth in the assay on NCI-H23 lung is 21%; in the assay on NCI-H226 lung, 22.8%; with NCI-H322M lung, 39.4%; in the assay on HOP-62 NSCLC it was 3.33% (active); in the assay with NCI-H460 lung it was 7.3% (active); in the assay with HOP-92 NSCLC, 5.28% (active). Further, the growth in the assay with NCI-H522 lung was -11.3% (active); in the assay on A549/ATCC NSCLC, 7.97% (active); in the assay with 786-0 renal, 20.8%; in the assay on COLO 205 colon, -69% (active); in the assay on DU-145 prostate it was 3.09% (active); in the assay on K-562 leukemia, 6.15% (active). Also, the growth with MALME-3M melanoma is 67.1%; with MDA-MB-231 breast, -20.4% (active); in the assay with RXF 393 renal, 23.4%; in the assay with SF-268 CNS, 18.6%; in the assay with SF-295 CNS it was 3.47% (active); in the assay with SF-539 CNS it was -15% (active). For the same molecule, the growth in the assay with UACC-257 melanoma is 36.4%; in the assay with M14 melanoma it was 1.47% (active).

Turning to `CNC(=O)Oc1ccc(Cl)cc1SSc1cc(Cl)ccc1OC(=O)NC`, the growth with NCI-H23 lung is 65.4%; in the assay with NCI-H226 lung it was 102%; with NCI-H322M lung, 103%; in the assay with HOP-62 NSCLC it was 95.2%; in the assay on NCI-H460 lung, 60.1%; with HOP-92 NSCLC, 42.7%. Besides, the growth in the assay with NCI-H522 lung is 51.2%; with A549/ATCC NSCLC, 103%; in the assay on 786-0 renal, 110%; with COLO 205 colon it was 110%; in the assay on DU-145 prostate, 96.7%; with K-562 leukemia it was 63.1%. Also, the growth with MALME-3M melanoma was 78.2%; with MDA-MB-231 breast, 78.3%; in the assay with RXF 393 renal, 107%; in the assay on SF-268 CNS, 65.8%; with SF-295 CNS, 75.7%; in the assay with SF-539 CNS, 98.2%. The growth with UACC-257 melanoma is 79%; in the assay on M14 melanoma, 112%.

Regarding `COc1ccc2c(c1)c(-c1nc(-c3cn(C)c4ncccc34)cs1)cn2CCCCN1CCOCC1`, the growth in the assay with NCI-H23 lung was 78.4%; in the assay on NCI-H226 lung, 70.1%; in the assay with NCI-H322M lung it was 65.9%; in the assay with HOP-62 NSCLC, 30.9%; in the assay on NCI-H460 lung, -31.9% (active); in the assay with HOP-92 NSCLC, 47.9%. For the same molecule, the growth in the assay on NCI-H522 lung is 3.68% (active); in the assay on A549/ATCC NSCLC, 48.3%; in the assay on 786-0 renal, -71.7% (active); with COLO 205 colon, -91.7% (active); with DU-145 prostate, 46.8%; with K-562 leukemia, -41% (active). The growth is -59.5% (active) in the assay with MALME-3M melanoma; 5.75% (active) in the assay with MDA-MB-231 breast; 0.734% (active) in the assay with RXF 393 renal; 52.8% with SF-268 CNS; -48.5% (active) in the assay on SF-295 CNS; 30.8% with SF-539 CNS. Further, the growth is 63.5% in the assay on UACC-257 melanoma and -66.9% (active) with M14 melanoma.
